Source: PubChem BioAssay (several laboratories)
tim23-1 inh: inhibits growth of tim23-1 mutant yeast; S. cerevisiae tim23-1 growth, BacTiter-Glo luminescence, 24 h; inhibition, % at 20 µM; hit rate 1.3% among 330,000; AID 463212;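 active = growth inhibition of the mutant yeast at or above 50%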;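 also: temperature-sensitive mutant grown at 25 °C; plate controls were DMSO-treated mutant yeast for no effect and medium wells lacking yeast for full effect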
tim10-1 inh: tim10-1 yeast growth inhibition. S. cerevisiae tim10-1 ts strain growth, BacTiter-Glo, 24 h. hit rate 2.2% among 330,000. AID 463190. inhibition, % at 20 µM;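 active = inhibition of at least 40%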;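 also: mutant grown at 25 °C; 0% = DMSO wells with yeast and 100% = wells holding no yeast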
NALP3 yeast inh: blocks the NALP3 inflammasome reconstituted in yeast; Yeast reconstituted NLRP3/ASC/caspase-1, beta-gal luminescence, 24 h; inhibition, % at 10 µM; hit rate 0.39% among 330,000; AID 2825;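 active = inhibition of 50% or more; inactive = inhibition below 50%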;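 also: plate controls were induced DMSO wells for no effect and uninduced yeast grown without galactose for full effect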
TIM10 inh: TIM10 yeast growth inhibition; S. cerevisiae TIM10 strain growth, BacTiter-Glo luminescence, 24 h; inhibition, % at 10 µM; hit rate 1.4% among 330,000; AID 463195;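 active = inhibition of 40% or more at the single tested concentration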;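 also: wild-type TIM10 isogenic control strain grown at permissive 25 °C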
PfHsp90 set2: reduces growth (ATP signal) of yeast expressing P. falciparum Hsp90 | S. cerevisiae expressing PfHsp90, BacTiter-Glo ATP, 48 h; yeast lacking PDR1 and PDR3 efflux regulators | inhibition, % at 9.4 µM | hit rate 0.32% among 310,000;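 active = every replicate shows inhibition above about 80%, whatever the replicate mean, limit read from the data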;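 also: 0% = DMSO neutral controls and 100% = 20 µM radicicol positive controls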
tim10-1 conf: tim10-1 yeast growth inhibition, confirmed | inhibition, % at 20 µM | S. cerevisiae tim10-1 ts strain growth, BacTiter-Glo, 24 h | hit rate 56% among 7,400 | AID 463213 | shares compounds with tim10-1 inh;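 active = inhibition of yeast growth at or above a set limit in either of two repeat tests at 20 µM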;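 also: tim10-1 mutant grown at permissive 25 °C to find synthetic lethal compounds; 0% = DMSO yeast wells and 100% = medium wells without yeast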
The depositor's hits bear a star; nt = not tested or not shown. Most compounds without a hit are left out; they make up all but 3.7% or so of the library.

SMILES	tim23-1 inh	tim10-1 inh	NALP3 yeast inh	TIM10 inh	PfHsp90 set2	tim10-1 conf
COc1ccccc1C(NC(C)=O)c1cc(Cl)c2cccnc2c1O (stereo not given)	35.8	30.7	14.9	17.5	-19.5	nt
COc1ccc(NC(=O)C2CCN(S(=O)(=O)c3cn(C)nc3C)CC2)cc1	8.0	-6.9	-2.8	3.4	14.9	nt
Cc1cc(C)cc(N=Cc2[nH]c3ccc(Br)c(Cl)c3c2O)c1	nt	nt	nt	nt	2.3	nt
Cn1c(SCc2ccccc2C#N)nnc1-c1ccncc1	8.7	-10.6	10.2	4.4	-20.1	nt
CC(C)c1ccc(S(=O)(=O)/N=C2/C=CC(=O)c3ccccc32)cc1	34.2	43.4*	13.7	20.5	nt	28.9
C=C(C)C1CC=C(C)/C(=N\NC(=O)CCc2ccccc2)C1 (stereo not given)	19.8	12.7	-6.8	10.2	-15.4	nt
Cc1nc2scc(C)n2c(=O)c1S(=O)(=O)N1CCN(c2cccc(C(F)(F)F)c2)CC1	46.6	50.1*	0.0	17.4	7.0	43.1*
CCOc1ccc(C(=O)CN2CCN(S(=O)(=O)c3ccc(OC)cc3)CC2)cc1	48.4	42.5*	24.9	23.3	16.7	42.0*
COC(=O)c1nn(-c2ccc(OC)cc2)ccc1=O	7.0	23.5	7.3	10.0	-5.7	nt
CN(c1ccccc1)C1CCCCC1NS(=O)(=O)c1ccc(Cl)cc1 (stereo not given)	32.6	50.5*	24.1	25.7	-22.9	36.0*
N#CC(C#N)=c1ccc2c(c1)NC1(CCCCC1)N=2	44.5	46.4*	35.1	28.6	42.4	41.8*
O=C(CNS(=O)(=O)c1ccccc1F)NNC(=O)c1ccc(Br)cc1	-2.6	0.2	-0.7	-0.2	-10.1	nt
O=C(Nc1ccc(CN2CCOCC2)cc1)c1ccc(-c2cc(Cl)ccc2Cl)o1	10.6	44.0*	23.4	14.2	7.8	28.5
O=S(=O)(NCc1ccccc1)c1ccc(Cl)cc1	35.1	30.6	-4.8	27.5	-26.6	nt
Cc1cc(-c2ccc(C)c(S(=O)(=O)NCc3cccc(Br)c3)c2)on1	31.2	40.9*	12.9	-4.8	-36.1	-2.1
COc1ccc(-c2nc(-c3ccccn3)no2)cc1	46.1	48.9*	11.4	35.7	85.9*	55.7*
CC1CCN(S(=O)(=O)c2ccc(C(=O)Nc3nnc(C4CC4)o3)cc2)CC1	37.6	41.4*	14.0	19.6	nt	9.9
Cc1ccccc1-n1nnnc1SCC(=O)c1c(N)n(C2CC2)c(=O)[nH]c1=O	2.2	-1.3	9.1	-1.1	-2.0	nt
Cc1cc(C(=O)NNC(=O)c2cccs2)c(C)o1	7.1	1.9	12.4	12.4	20.1	nt
COc1c(C(=O)Nc2ccccc2N2CCOCC2)cc2ccccc2c1Br	30.3	22.2	9.1	0.9	-0.3	nt
COc1ncccc1C(=O)NC1CCCc2c1cnn2-c1cc(C)cc(C)c1 (stereo not given)	20.6	48.1*	-71.8	21.3	-8.7	7.6
CCCn1cc(S(=O)(=O)c2ccccc2)c(=O)c2cc(F)c(N3CCN(C)CC3)cc21	-3.2	-4.9	4.1	4.8	22.2	nt
Cc1ccccc1OCC(=O)Nn1c(COc2ccccc2)nc2ccccc2c1=O	40.1	45.5*	20.0	13.4	-11.4	26.9
COC(=O)c1ccsc1NC(=O)CCS(=O)(=O)c1ccc(Cl)cc1	45.8	56.2*	18.5	31.9	-6.4	59.1*
Nc1nc(-c2cccnc2)nc2sc3c(c12)CCCC3	38.8	51.7*	7.0	31.2	16.5	33.2*
SMILES	tim23-1 inh	tim10-1 inh	NALP3 yeast inh	TIM10 inh	PfHsp90 set2	tim10-1 conf
N#CC1=C(SCC(N)=O)NC2=C(C(=O)c3ccccc32)C1c1ccc(Cl)cc1 (stereo not given)	27.3	44.3*	5.6	28.6	-29.3	27.3
COc1ccccc1C(=O)Oc1cc(N)n(S(=O)(=O)c2ccccc2)n1	25.7	40.0	-13.6	29.2	-19.8	23.9
COc1ccc(-n2c(C)cc(C(=O)CCl)c2C)cc1	43.8	-42.0	-55.3	3.1	-17.4	nt
O=C(Nc1nc(-c2ccc(Cl)s2)cs1)c1cccs1	49.4	41.9*	12.3	36.2	33.1	10.7
O=[N+]([O-])c1cc2c(c3cccnc13)COCO2	nt	nt	nt	nt	-23.6	nt
Cc1ccc(-n2nc3c4c(cccc4c2=O)-c2ccccc2-3)cc1	7.1	41.6*	7.1	19.3	nt	22.6
COC(=O)[C@@H](c1ccccc1)N(C)S(=O)(=O)c1cccc(S(=O)(=O)N(C)[C@@H](C(=O)OC)c2ccccc2)c1	21.3	17.2	8.8	7.2	7.0	nt
COc1ccc(/C(N)=N/OC(=O)CN(C)S(=O)(=O)c2ccc(C)cc2)cc1	nt	nt	nt	nt	-5.0	nt
CCCCOc1ccc(S(=O)(=O)NNC(=O)C2Cc3c(ccc4ccccc34)O2)cc1 (stereo not given)	35.4	45.2*	-13.3	18.5	nt	24.6
O=C(CSc1nc2cc(Cl)ccc2s1)c1ccco1	42.9	43.0*	-11.8	19.3	-42.0	37.5*
Cc1ccc(NC(=O)c2ccc([N+](=O)[O-])o2)cc1C	-18.9	5.6	4.2	12.6	43.6	nt
CNS(=O)(=O)c1cn(CC(=O)N(C)Cc2ccccc2)cc1S(=O)(=O)NC	-3.3	5.7	21.6	-10.0	23.2	nt
CC(C)(CNC(=O)CCNC(=O)c1ccc(Br)cc1)N1CCOCC1	-10.5	0.9	6.9	3.4	-19.2	nt
CC(C)C1O/C(=N/C(=O)Nc2ccc(Cl)c(Cl)c2)NC1=O (stereo not given)	49.9	56.6*	11.4	36.5	nt	47.5*
Cc1cc(NC(=O)Nc2ccccc2Cl)no1	20.1	0.8	42.5	-1.8	5.7	nt
Cc1ccccc1NC(=S)Nc1ccccn1	34.7	46.8*	18.3	12.8	-8.2	-5.0
S=c1[nH]nc(CSCc2ccccc2Cl)n1-c1ccccc1	23.1	45.6*	14.0	14.9	25.7	37.2*
Cc1cccc(CSCCNC(=O)CSCc2ccc([N+](=O)[O-])cc2)c1	30.4	45.9*	14.7	20.3	-8.6	27.8
Cc1cc(C)n(C(C)CC(=O)Nc2ccc3c(c2)OCO3)n1 (stereo not given)	11.9	20.5	21.1	-3.5	1.9	nt
C#CCOCCOCCOCCNc1nc(N2CCN(C(=O)CCCCCCCCCCNC(=O)[C@H](CCCCN)n3cc(CCO)nn3)CC2)nc(N2CCN(C(=O)CCCCCCCCCCNC(=O)[C@H](CCCN=C(N)N)n3cc(C[C@@H](C)CC)nn3)CC2)n1	49.8	42.2*	15.6	6.2	25.1	28.2
CC(C)CC(=O)Nc1nnc(S(=O)(=O)N2CCc3ccccc32)s1	-3.6	1.8	21.9	-15.1	-4.9	nt
O=C(/C=C/c1ccc2c(c1)OCO2)c1ccc(F)cc1	6.8	14.8	5.4	2.8	-5.6	nt
N#CC1=C(N)OC2=C(C(=O)CC(c3ccccc3)C2)C1c1ccc2c(c1)OCO2 (stereo not given)	31.6	32.4	21.1	19.2	26.1	nt
CSc1ccc(S(=O)(=O)NCc2ccccc2)cc1	41.5	45.8*	22.6	6.8	-5.3	31.4*
